D2 antagonist – antagonizes the human D2 dopamine receptor; P14416; HEK293 TREx D2 cells, calcium flux, dopamine EC80; inhibition, % at 10 µM; 340,000 compounds, 2% hits; AID 485344; in the data active = inhibition above about 30%; inactive = below that, where a call was filed; also: 0% is about no effect
Target sequence (P14416 whole entry, looked up): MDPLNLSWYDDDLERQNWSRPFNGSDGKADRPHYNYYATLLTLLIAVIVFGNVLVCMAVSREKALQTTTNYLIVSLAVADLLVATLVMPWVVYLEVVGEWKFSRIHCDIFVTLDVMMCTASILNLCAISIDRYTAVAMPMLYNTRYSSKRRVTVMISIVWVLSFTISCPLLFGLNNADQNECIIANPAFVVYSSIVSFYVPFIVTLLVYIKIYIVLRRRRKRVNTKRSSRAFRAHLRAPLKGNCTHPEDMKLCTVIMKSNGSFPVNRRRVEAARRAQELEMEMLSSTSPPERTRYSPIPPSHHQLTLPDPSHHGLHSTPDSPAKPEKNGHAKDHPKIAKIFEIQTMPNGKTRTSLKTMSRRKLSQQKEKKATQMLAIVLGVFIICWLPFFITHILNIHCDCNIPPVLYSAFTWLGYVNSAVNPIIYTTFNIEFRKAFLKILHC
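Tetracycline-induced HEK293 T-REx cells expressing D2 force-coupled to calcium signalling were dye-loaded, exposed to compound for 180 s, then challenged with an EC80 of dopamine; calcium flux was followed kinetically for a further 180 s.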
D2 ag-1 – agonists of human D2 dopamine receptor. P14416. HEK293 T-REx D2 cells, calcium flux agonist mode. activation, % at 2 µM. 340,000 compounds, 0.53% hits;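 active = activation over 3 SD above normal in the single-dose calcium agonist read, cut at about 30% in these data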; also: 0% is about no effect
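In this primary screen, compounds producing a positive calcium signal within 180 s of addition to tetracycline-induced, force-coupled HEK293 Trex D2 cells are flagged; cells are dye-loaded with a no-wash calcium kit beforehand.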
D2 PAM-1 – human D2 receptor positive allosteric modulation; P14416; 360,000 compounds, 0.23% hits; potentiation, % (no concentration beside the values); AID 624464; DiscoveRx D2 beta-arrestin cells, luminescence, 90 min; 100% = 57 uM dopamine signal; in the data active = potentiation above about 50%; inconclusive = mostly about 30% to 49%
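PathHunter beta-arrestin assay in DiscoveRx D2 cells. Compounds were added with an EC20 of dopamine (50 nM final) for 90 min at 37 deg C. Luminescence was read 1 h after detection reagent, with 57 uM dopamine as the EC100 control.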
D2 ag-2 – activates the human D2 dopamine receptor. DiscoveRx PathHunter D2 beta-arrestin, luminescence, 90 min; 100% = 57 uM dopamine signal. activation, % (concentration not given with the values). 360,000 compounds, 0.084% hits. AID 624465; in the data active = activation above about 40%; inconclusive = between about 15% and that limit
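Agonist mode: compounds alone added to overnight-plated D2 PathHunter cells for 90 min at 37 C, with 57 uM final dopamine (EC100) defining full response. Beta-arrestin recruitment detected by chemiluminescent reagent, read after 1 h at ambient temperature.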
D2 PAM-2 – positively modulates the human D2 dopamine receptor allosterically; HEK293 T-REx D2, calcium flux, EC20 dopamine potentiation; potentiation, % at 10 µM; 340,000 compounds, 0.34% hits; AID 485347;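 active = potentiation over 3 SD above the plate norm, cut at about 30% in these data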; also: 0% is about no effect
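Primary screen. Calcium kinetics in induced HEK293 T-REx D2 cells: compound pre-addition 180 s, EC20 dopamine, 180 s more.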
* hit, by the source's call; ? = inconclusive; / = not tested or not shown. An excerpt weighted towards active compounds, which were near 2.4% of everything screened.

SMILES | D2 antagonist | D2 ag-1 | D2 PAM-1 | D2 ag-2 | D2 PAM-2
CC(=O)N1CCN(c2ccccc2NC(=O)c2ccc3ccccc3c2)CC1 | 46* | 0 | 4 | -1 | 4
CCOc1ccccc1CNC(=O)c1ccc(Cn2c(SCc3ccccc3)nc3cccnc32)cc1 | / | 2 | / | / | 2
COc1ccc(CC(=O)Nc2ccc(S(=O)(=O)Nc3nccs3)cc2)cc1 | 25 | 0 | -1 | -3 | -3
Cn1c(=O)[nH]c(=O)c2c1nc(N1CCOCC1)n2CCSc1nnnn1-c1ccccc1 | 37* | 0 | -7 | 6 | -7
O=C(OCc1cc(=O)n2c3c(sc2n1)CCCC3)c1cccc(NC(=O)c2ccccc2F)c1 | / | -1 | / | / | 5
CC(=O)Nc1ccc(S(=O)(=O)N2CCN(Cc3ccccc3[N+](=O)[O-])CC2)cc1 | -3 | 1 | -4 | 2 | 38*
Cc1cc(=O)[nH]c(N2CCCNCC2)n1 | 0 | 0 | 5 | -3 | 9
CC(=O)c1cc(C(=O)Nc2cc(C)cc(C)c2)c2ccccn12 | / | -1 | / | / | 20
COc1ccc(NC(=O)N2CCN(C(=O)Nc3ccc(OC)cc3)CC2)cc1 | 10 | 0 | -3 | -4 | -3
CCOC(=O)c1c(-c2ccc(C)cc2)cn2ccccc12 | 7 | 1 | -16 | -2 | -9
COc1ccccc1N1CCN(CC(=O)Nc2cccc(F)c2)CC1 | 31* | 0 | -15 | -3 | -21
O=C(Cn1cnc2c(nnn2-c2ccccc2)c1=O)NCCc1ccccc1 | -1 | 0 | -3 | -2 | 56*
O=C(CCc1ccc(Oc2cc([N+](=O)[O-])cc([N+](=O)[O-])c2)cc1)NC1CCCC1 | 5 | 0 | 3 | ? | -4
CC1CCN(C(=O)CN2C(=O)C(=O)N(C)C2=O)c2ccccc2S1 (stereo unspecified) | 44* | 1 | -4 | -1 | -3
COCc1nnc(NC(=O)C2CC(=O)N(CCc3ccc(F)cc3)C2)s1 (stereo unspecified) | 30* | 1 | -7 | -3 | -7
O=C(NCCc1ccccc1Cl)c1ccc2c(=O)n(-c3ccccc3)c(=O)[nH]c2c1 | / | 0 | / | / | /
CC(Cc1ccccc1)C(=O)NCc1ccncc1 (stereo unspecified) | -25 | 1 | -19 | -1 | 2
COc1ccc(CN(Cc2ccco2)c2cnc(S(C)(=O)=O)nc2C(=O)Nc2ccc(C)c(C)c2)cc1 | / | 4 | / | / | 3
CCCCCC1=CCC/C1=N\NC(=O)c1ccc2c(c1)OCO2 | 31* | 1 | -9 | 1 | -3
CN(C)CCCN1c2ccccc2Sc2ccc(Cl)cc21 | 86* | 1 | -30 | 0 | -28
COc1ccccc1CNC(=O)CSc1ncc(S(=O)(=O)c2ccc(C)c(Cl)c2)c(=O)[nH]1 | / | 1 | / | / | -2
CC(=O)Nc1ccc(OCC(O)CN2CCN(c3cc(Cl)ccc3C)CC2)cc1 (stereo unspecified) | 93* | 19 | -21 | -3 | -25
CC(C)COCC(CN(Cc1ccccc1)c1ccccc1)N1CCCC1 (stereo unspecified) | -8 | 38* | -30 | -5 | -17
CCC(=O)N1CCc2cc(S(=O)(=O)CCC(=O)NCCc3ccccc3)ccc21 | 1 | -2 | -14 | -1 | 5
Nc1ccc2nc(CCc3ccccc3)[nH]c2c1 | -9 | -1 | -2 | -1 | 0
SMILES | D2 antagonist | D2 ag-1 | D2 PAM-1 | D2 ag-2 | D2 PAM-2
CCCN1C2CCCC1CC(NC(=O)c1ccccc1)C2 (stereo unspecified) | 30* | 3 | -22 | 0 | -8
O=C(Nc1ccc(F)cc1)C(c1ccccc1)N1CCN(S(=O)(=O)c2ccc3ccccc3c2)CC1 (stereo unspecified) | 37* | 1 | -10 | 1 | -2
O=C(NCCN1CCN(c2ccccc2)CC1)c1cccn2c(=O)c3cc(Cl)ccc3nc12 | 11 | 0 | -14 | -2 | 6
CCCC(C)c1nnc(NC(=O)CS(=O)(=O)Cc2ccccc2)s1 (stereo unspecified) | -2 | 0 | 9 | 2 | 30*
COc1cc(C(=O)NC2CC3CCCC(C2)N3Cc2ccccc2)cc(OC)c1OC (stereo unspecified) | 84* | -1 | -7 | -2 | -32
CN1CCN(c2cc(-c3ccccc3)nc3cc(-c4ccc(F)cc4)nn23)CC1 | 54* | 0 | -38 | -3 | -21

Screening data deposited in PubChem by National Center for Advancing Translational Sciences (NCATS).
